{"source": "PubChem BioAssay"}
{"test_system": "Human papillomavirus type 1a E7 protein (residues 1-88)", "assay": "HPV1a E7 small-molecule binders, primary screen, biochemical, small-molecule microarray, residues 1-88, 635 nm (AID 1129)", "details": "small-molecule microarray binding, fluorescence 635 nm; higher = more signal"}
{"smiles": "CC(=O)OC[C@H]1O[C@@H](ON=C[C@@H](C)[C@H](OCc2ccccc2)C(C)C)[C@H](OC(C)=O)[C@@H](OC(C)=O)[C@@H]1OC(C)=O", "composite z-score": -0.19}
{"smiles": "COC(=O)CC=C[C@@H](C)[C@@H](C=NO[C@H](C)c1cn([C@@H]2COC[C@H]2O)nn1)OC", "composite z-score": 0.695}
{"smiles": "CC(CCN1CCc2nc(-c3ccccc3)c(-c3ccccc3)cc2C1)=NOC(C)CN1CCCCc2nc(C)c(C)cc21", "note": "(centres undefined)", "composite z-score": 0.791}
{"smiles": "CC(=O)OC[C@H]1O[C@H](C#CCCCc2ccccc2)C=C[C@@H]1OC(C)=O", "composite z-score": 0.242}
{"smiles": "CCOc1ccc(N2C(=O)/C(=C/C=C/c3ccccc3OC)S(=O)(=O)C2c2cccc([N+](=O)[O-])c2)cc1", "note": "(centres undefined)", "composite z-score": 0.339}
{"smiles": "COC(=O)[C@@H]1N=C(c2ccc(OCCCO)cc2)O[C@@H]1c1ccccc1N=[N+]=[N-]", "composite z-score": 1.21}
{"smiles": "CCN1C(=O)[C@H]2[C@H]3[C@H](O)[C@H](O)CC(=NOC(C)CN4CCCCc5nc(C)c(C)cc54)[C@@H]3CC[C@H]2C1=O", "note": "(some centres undefined)", "composite z-score": 0.0084}
{"smiles": "CC(C)(C)OC(=O)CC[C@]1(C(N)=O)COC(c2ccc(OCCCO)cc2)=N1", "composite z-score": 0.804}
{"biological_target": "Focal adhesion kinase 1 (Homo sapiens) (UniProt Q05397)", "sequence (Q05397 whole entry, looked up)": "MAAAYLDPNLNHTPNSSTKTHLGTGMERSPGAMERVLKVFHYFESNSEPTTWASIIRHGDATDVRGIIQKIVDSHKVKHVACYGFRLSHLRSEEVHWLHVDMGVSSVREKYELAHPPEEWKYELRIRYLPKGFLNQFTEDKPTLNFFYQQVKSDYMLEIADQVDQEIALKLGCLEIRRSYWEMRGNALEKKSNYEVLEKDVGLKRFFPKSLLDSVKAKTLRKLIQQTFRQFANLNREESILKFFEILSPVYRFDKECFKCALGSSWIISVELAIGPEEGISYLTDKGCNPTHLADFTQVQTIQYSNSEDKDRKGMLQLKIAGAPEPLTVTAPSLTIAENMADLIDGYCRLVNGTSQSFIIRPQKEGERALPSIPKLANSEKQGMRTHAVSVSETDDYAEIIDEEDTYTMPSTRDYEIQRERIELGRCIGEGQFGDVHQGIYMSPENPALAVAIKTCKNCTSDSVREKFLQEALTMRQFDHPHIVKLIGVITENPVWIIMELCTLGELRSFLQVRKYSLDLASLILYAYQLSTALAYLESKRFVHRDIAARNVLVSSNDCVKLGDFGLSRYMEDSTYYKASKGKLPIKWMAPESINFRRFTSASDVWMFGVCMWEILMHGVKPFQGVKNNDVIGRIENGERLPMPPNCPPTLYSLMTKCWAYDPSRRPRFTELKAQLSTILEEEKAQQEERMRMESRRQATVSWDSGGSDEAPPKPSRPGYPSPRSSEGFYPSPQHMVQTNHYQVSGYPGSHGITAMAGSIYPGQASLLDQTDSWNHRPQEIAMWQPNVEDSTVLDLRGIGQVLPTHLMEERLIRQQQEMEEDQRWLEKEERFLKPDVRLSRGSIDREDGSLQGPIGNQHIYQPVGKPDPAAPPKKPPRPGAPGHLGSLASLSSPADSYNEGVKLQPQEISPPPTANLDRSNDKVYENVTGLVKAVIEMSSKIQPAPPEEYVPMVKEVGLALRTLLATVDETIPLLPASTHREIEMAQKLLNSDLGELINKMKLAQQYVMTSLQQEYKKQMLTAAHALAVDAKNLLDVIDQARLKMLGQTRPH", "assay": "PTK2 protein binding on printed compound slides – biochemical, small-molecule microarray, 635/667 nm fluorescence, BSA, DTT, primary screen (AID 1130);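 also: composite of spot emission at 667 nm and signal to noise over triplicate slides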", "details": "635 nm fluorescence, higher = more signal"}
{"smiles": "NCCCCCNC(=O)[C@@H]1C[C@@H]2C(=O)N3CCC[C@H]3C(=O)N2[C@@H]1c1cccc(OCCO)c1", "composite z-score": 1.13}
{"smiles": "C=CC[C@]1(C(=O)NCc2ccccc2)N=C(c2ccc(OCCCO)cc2)O[C@H]1c1ccccc1", "composite z-score": 0.115}
{"smiles": "COCCOC(=O)N1C(=O)[C@@]2(c3cc(C#CCNC(N)=O)ccc31)[C@H](c1ccc(O)cc1)N1[C@H](c3ccccc3)[C@H](c3ccccc3)OC(=O)[C@H]1[C@@H]2C(=O)N1CCCCCCC1", "composite z-score": 0.14}
{"smiles": "O=C1[C@H]2[C@H]3[C@H](O)[C@H](O)CC(=NO[C@@H]4O[C@H](CO)[C@@H](O)[C@H](O)[C@H]4O)[C@@H]3CC[C@H]2C(=O)N1Cc1ccc2c(c1)OCO2", "composite z-score": 0.293}
{"smiles": "O=C1[C@H]2[C@H]3[C@H](O)[C@H](O)CC(=NOCc4ccccc4)[C@@H]3CC[C@H]2C(=O)N1C1CCCCC1", "composite z-score": 0.179}
{"smiles": "O=C1[C@H]2[C@H]3[C@H](O)[C@H](O)CC(=NO[C@@H]4O[C@H](CO)[C@@H](O)[C@H](O)[C@H]4O)[C@H]3CC[C@H]2C(=O)N1Cc1ccc2c(c1)OCO2", "composite z-score": 0.0254}
{"smiles": "O=C(NN=C1C[C@@H](O)[C@@H](O)[C@@H]2[C@@H]3C(=O)N(c4cccc(Oc5ccccc5)c4)C(=O)[C@@H]3CC[C@H]12)OCc1ccccc1", "composite z-score": -0.294}
{"smiles": "CC(C)CON=C1C[C@@H](O)[C@@H](O)[C@@H]2[C@@H]3C(=O)N([C@@H](C)c4ccccc4)C(=O)[C@@H]3CC[C@H]12", "composite z-score": 0.657}
{"smiles": "CC(=O)O[C@H]1C2=C(C(=O)[C@@H]3O[C@@H]31)[C@H]1C(C)O[C@@H]2[C@@]23C(=O)[C@@H]4O[C@@H]4[C@@H](O)C2=CO[C@H](C)[C@@H]13", "note": "(some centres undefined)", "composite z-score": -0.0962}
{"smiles": "CC(C)(C)N1C(=O)[C@H]2[C@H]3[C@H](O)[C@H](O)CC(=NOCc4ccccc4)[C@@H]3CC[C@H]2C1=O", "composite z-score": -0.0913}
{"smiles": "O=C1[C@H]2[C@H]3[C@H](O)[C@H](O)CC(=NOC[C@@H](O)COCc4ccco4)[C@H]3CC[C@H]2C(=O)N1c1cccc(Oc2ccccc2)c1", "composite z-score": -0.112}
{"smiles": "CC(C)=CCCC(C)=CCON=C1C[C@@H](O)[C@@H](O)[C@@H]2[C@@H]3C(=O)N(C[C@@H]4CCCO4)C(=O)[C@@H]3CC[C@@H]12", "composite z-score": 0.121}
{"smiles": "Cc1ccc(S(=O)(=O)N[C@@H]2COC(=O)[C@H](C)COC(=O)CC=C[C@H]2C)cc1", "composite z-score": -0.232}
{"smiles": "CCc1cc2c(nc1CC)CCN(CCC(C)=NO[C@@H](C)c1cc(-c3c(C)cc(C)cc3C)no1)C2", "composite z-score": -0.0159}
{"smiles": "CC(=O)OC[C@H]1O[C@@H](ON=C(C)CCN2CCc3nc(-c4ccccc4)c(-c4ccccc4)cc3C2)[C@H](OC(C)=O)[C@@H](OC(C)=O)[C@@H]1OC(C)=O", "composite z-score": 0.276}
{"smiles": "Cc1ccc(S[C@]2(C(=O)NCC(F)(F)F)CC(=O)N(Cc3ccccc3Cl)[C@@H]2c2ccc(CO)cc2I)cc1", "composite z-score": 0.395}
{"smiles": "CO[C@@H]1COC(=O)CC=C[C@@H](C)COC(=O)[C@H](COCc2ccccc2)NC(=O)CC=C[C@H]1C", "composite z-score": -0.765}
{"smiles": "O[C@@H](Cc1ccccc1)[C@H]1C2C=CCCC(c3ccccc3)=C2CN1Cc1cccc(Cl)c1", "note": "(some centres undefined)", "composite z-score": -0.0839}
{"smiles": "CC(=O)OC[C@H]1O[C@H](CCON=C[C@@H](C)[C@H](OCc2ccccc2)C(C)C)C=C[C@@H]1OC(C)=O", "composite z-score": -0.101}
{"smiles": "CC1(C)OCC(C(O)C2=CCCCC2=O)CO1", "note": "(centres undefined)", "composite z-score": 0.0102}
{"smiles": "CO[C@@H]1COC(=O)CC=C[C@@H](C)[C@@H]2C=C[C@H](O)[C@@H](COC(=O)[C@H](C)NC(=O)CC=C[C@H]1C)O2", "composite z-score": -0.407}
{"smiles": "CCCCCN1CC=CC23O[C@@H]4C=CCOC(=O)[C@@H]4[C@H]2C(=O)N(CCCCCCO)[C@@H]3C1=O", "note": "(some centres undefined)", "composite z-score": -0.236}
{"smiles": "COCCCNC(=O)[C@@]1(C)c2ccccc2C(=O)N(Cc2ccc(OC(F)(F)F)cc2)[C@H]1c1ccc(CO)cc1", "composite z-score": -0.253}
{"smiles": "CC(C)[C@@H](OCc1ccccc1)[C@H](C)C=NO[C@H](C)c1cn([C@H](CO)Cc2ccccc2)nn1", "composite z-score": -0.238}
{"smiles": "c1ccc(C2NCCc3c2[nH]c2ccccc32)cc1", "note": "(centres undefined)", "composite z-score": -0.0707}
{"smiles": "O=C1NC(=O)C2C1C=CC(C(O)Cc1ccccc1)N2Nc1ccccn1", "note": "(centres undefined)", "composite z-score": 0.116}
{"smiles": "CCOC(=O)[C@H](Cc1ccccc1)NC(=O)CCC1CC(OC(=O)NCCc2ccc(F)cc2)CC2(CCCC(COC(=O)NCC(c3ccccc3)c3ccccc3)O2)O1", "note": "(some centres undefined)", "composite z-score": 0.111}
{"smiles": "COCCOC(=O)N1C(=O)[C@@]2(c3cc(C#Cc4ccc(OC)cc4)ccc31)[C@H](C(=O)N1CCN(c3ncccn3)CC1)[C@H]1C(=O)O[C@H](c3ccccc3)[C@H](c3ccccc3)N1[C@@H]2c1ccc(OCCO)cc1", "composite z-score": 0.253}
{"smiles": "CC(=O)OC[C@H]1O[C@@H](ON=C[C@@H](C)[C@H](OCc2ccccc2)C(C)C)[C@H](OC(C)=O)[C@@H](OC(C)=O)[C@@H]1OC(C)=O", "composite z-score": -0.0838}
{"smiles": "COC(=O)CC=C[C@@H](C)[C@@H](C=NO[C@H](C)c1cn([C@@H]2COC[C@H]2O)nn1)OC", "composite z-score": -0.0208}
{"smiles": "CC(CCN1CCc2nc(-c3ccccc3)c(-c3ccccc3)cc2C1)=NOC(C)CN1CCCCc2nc(C)c(C)cc21", "note": "(centres undefined)", "composite z-score": 0.718}
{"smiles": "CC(=O)OC[C@H]1O[C@H](C#CCCCc2ccccc2)C=C[C@@H]1OC(C)=O", "composite z-score": 0.126}
{"smiles": "CCOc1ccc(N2C(=O)/C(=C/C=C/c3ccccc3OC)S(=O)(=O)C2c2cccc([N+](=O)[O-])c2)cc1", "note": "(centres undefined)", "composite z-score": 0.0604}
{"smiles": "COC(=O)[C@@H]1N=C(c2ccc(OCCCO)cc2)O[C@@H]1c1ccccc1N=[N+]=[N-]", "composite z-score": 0.942}
{"smiles": "CCN1C(=O)[C@H]2[C@H]3[C@H](O)[C@H](O)CC(=NOC(C)CN4CCCCc5nc(C)c(C)cc54)[C@@H]3CC[C@H]2C1=O", "note": "(some centres undefined)", "composite z-score": 0.167}
{"smiles": "CC(C)(C)OC(=O)CC[C@]1(C(N)=O)COC(c2ccc(OCCCO)cc2)=N1", "composite z-score": -0.0765}
